A selection: hits, their analogues and other compounds. The true share with any hit is near 19%.
TDP1 cell CPT = qHTS for Inhibitors of human tyrosyl-DNA phosphodiesterase 1 (TDP1): qHTS in cells in presence of CPT. 420,000 compounds, 12% hits. chicken DT40 Tdp1-/-;hTDP1 cells + 20 nM CPT, ATP luminescence, 48 h. Potency, µM (highest dose often 46.2 µM), hits mostly inhibitors; also: nearly all actives have a fitted effect of over 55% in size
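Chicken DT40 Tdp1-/- cells stably complemented with human TDP1 were seeded at 400 cells/well in medium containing 20 nM camptothecin, exposed to pin-transferred compounds, and grown at 37 °C for at least 48 hr. Viability was read as ATP luminescence.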
IL1B secr inh = qHTS for Inhibitors of Inflammasome Signaling: IL-1-beta AlphaLISA Primary Screen | 360,000 compounds, 4.7% hits | THP-1 LPS/ATP IL-1B secretion, AlphaLISA, 16 h; active compounds read low | activity change, % at 57.5 µM; in the data active = activity change below about -50%; inconclusive = mostly about -30% to -49%
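Secreted IL-1B measured by AlphaLISA bead assay after 16 h compound exposure of THP-1 cells; compounds (final up to 57.5 uM) added 1 h before LPS (250 ng/mL) and ATP (1.25 mM) stimulation; lower signal means less secretion.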
HT1080 IDH1KD tx = qHTS for induction of synthetic lethality in tumor cells producing 2HG: qHTS for the HT-1080-IDH1KD cell line; HT-1080 IDH1 knockdown viability, ATP luminescence, 48 h; Potency, µM (highest dose often 46.1 µM), most hits filed as cytotoxic; 360,000 compounds, 2% hits; AID 686971, 2013
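Using the IDH1-knockdown HT-1080 line run in the same batch and compound series as the NT line, viability after 48 h at 37 °C was determined by CellTiter-Glo luminescence and expressed as % activity.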
ELG1 repair inh = qHTS screen for small molecules that inhibit ELG1-dependent DNA repair in human embryonic kidney (HEK293T) cells expressing luciferase-tagged ELG1. HEK293T ELG1-luciferase reporter, luminescence, 16 h; DNA damage induced by 5-fluorouridine. Potency, µM (highest dose often 46.1 µM), most hits filed as inhibitors. 330,000 compounds, 2.3% hits; also: nearly all actives have a fitted effect of over 55% in size
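5-Fluorouridine DNA damage + compound/DMSO, 2,000 cells/well, 16 h, 37 °C/5% CO2. ONE-Glo, 30 min RT, luminescence. Readout = decrease in reporter signal.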
DT40 TDP1 no CPT = qHTS for Inhibitors of human tyrosyl-DNA phosphodiesterase 1 (TDP1): qHTS in cells in absence of CPT. Potency, µM (doses to about 46.2 µM), hits mostly inhibitors. 420,000 compounds, 15% hits. DT40 Tdp1-/- hTDP1 cells, no CPT, ATP luminescence, 48 h; also: nearly all actives have a fitted effect of over 55% in size
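Chicken DT40 Tdp1-/- cells stably complemented with human TDP1 were seeded at 400 cells/well with DMSO in place of 20 nM camptothecin. After compound pinning, cells grew at least 48 hr at 37 °C; viability read by CellTiter-Glo luminescence.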
HT1080-NT tox = qHTS for induction of synthetic lethality in tumor cells producing 2HG: qHTS for the HT-1080-NT fibrosarcoma cell line. AID 686970, 2013. 360,000 compounds, 1.6% hits. HT-1080-NT fibrosarcoma viability, CellTiter-Glo ATP luminescence, 48 h. Potency, µM (series often up to 46.1 µM), usual class: cytotoxic;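 also: NT is the 2HG producing partner of a matched IDH1 knockdown line; nearly all actives have a fitted effect of over 55% in size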
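Toxicity toward the 2HG-producing NT line was scored as %Activity, normalised to DMSO and no-cell wells, from CellTiter-Glo luminescence after 48 hours' treatment.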
Each line names hits and unclear results; the compound was inactive in the other large screens; ! = not active in a repeat. Unless noted, calls follow the shape of the dose curve; as a rule, active = well fitted curve in the direction sought with a large enough effect; inconclusive = small, poorly fitted or top-dose-only effect, or another doubt; inactive = no such curve, though single readings can be large; an effect the other way counts as inactive or inconclusive.

Cc1ccn2c(NCc3ccccc3)c(-c3cccs3)nc2c1	TDP1 cell CPT 16.4µM, ELG1 repair inh inconclusive, DT40 TDP1 no CPT 23.1µM
CCOC(=O)N1CCN(c2ccc(S(=O)(=O)N3CCC(C)CC3)cc2[N+](=O)[O-])CC1	TDP1 cell CPT 21µM, HT1080 IDH1KD tx inconclusive, ELG1 repair inh inconclusive, DT40 TDP1 no CPT 13µM
CCCCN(CC)C(=O)CSc1nc2n[nH]c(C)c2c(=N)n1-c1cccc(OC)c1	TDP1 cell CPT 23µM, DT40 TDP1 no CPT 9.2µM (no result: IL1B secr inh, HT1080 IDH1KD tx, ELG1 repair inh, HT1080-NT tox)
COc1cccc(CN2CCCC(C(=O)c3ccc4c(c3)OCO4)C2)c1OC (stereo unspecified)	TDP1 cell CPT inconclusive, IL1B secr inh inconclusive, DT40 TDP1 no CPT inconclusive
O=C1C2C3C=CC(C3)C2C(=O)N1/N=C/c1cn(Cc2ccc(F)cc2)c2ccccc12 (stereo unspecified)	HT1080 IDH1KD tx inconclusive, ELG1 repair inh inconclusive
CCc1cccc(NC(=O)C2CCCN2S(=O)(=O)c2ccc3c(c2)CC(C)N3C(C)=O)c1 (stereo unspecified)	TDP1 cell CPT inconclusive, ELG1 repair inh inconclusive, DT40 TDP1 no CPT 11.6µM
CCOC(=O)c1ccc(N=c2sc(C(=O)OC)cc(=O)n2CCCN2CCOCC2)cc1	TDP1 cell CPT 15µM, IL1B secr inh -57!, HT1080 IDH1KD tx inconclusive, ELG1 repair inh inconclusive, DT40 TDP1 no CPT 15µM, HT1080-NT tox inconclusive
CCOC(=O)c1c(-c2ccc(F)cc2)csc1NC(=O)CN1C(=O)NC2(CCCCC2C)C1=O (stereo unspecified)	TDP1 cell CPT 20.6µM, HT1080 IDH1KD tx inconclusive, ELG1 repair inh inconclusive, DT40 TDP1 no CPT inconclusive
Cc1ccc(NS(=O)(=O)c2cc(Br)cnc2N)c(Cl)c1	none
COc1ccc(NC(=O)Cn2c(=O)n(CC3CCCO3)c(=O)c3ccccc32)cc1 (stereo unspecified)	none (no result: IL1B secr inh, HT1080 IDH1KD tx, ELG1 repair inh, HT1080-NT tox)
Nc1ncc(Br)cc1S(=O)(=O)Nc1cc(C(F)(F)F)cc(C(F)(F)F)c1	TDP1 cell CPT inconclusive, HT1080 IDH1KD tx 3.66µM, ELG1 repair inh inconclusive, DT40 TDP1 no CPT 18.4µM, HT1080-NT tox 18.4µM
Cc1ccc2oc(=O)c(-c3ccc(O)cc3)c(C)c2c1	TDP1 cell CPT inconclusive, ELG1 repair inh inconclusive, DT40 TDP1 no CPT inconclusive
COc1ccc2[nH]cc(CCNc3ccnc(-c4ccc(C(=O)N(C)C)cc4)n3)c2c1	TDP1 cell CPT 12µM, DT40 TDP1 no CPT 12µM (no result: IL1B secr inh, HT1080 IDH1KD tx, ELG1 repair inh, HT1080-NT tox)
O=C(COc1ccc2c(-c3ccccc3)cc(=O)oc2c1)Nc1ccc(CN2CCOCC2)cc1	TDP1 cell CPT 20.6µM, DT40 TDP1 no CPT inconclusive
CC1(C)CC(=O)c2cc(C(=O)Nc3ccc(Br)cc3)c(=O)n(-c3ccc(Cl)cc3)c2C1	none (no result: IL1B secr inh, HT1080 IDH1KD tx, ELG1 repair inh, HT1080-NT tox)
CCn1cc(C(=O)O)c(=O)c2cc(F)c(N/N=C/c3ccccc3[N+](=O)[O-])cc21	TDP1 cell CPT 4.1µM, ELG1 repair inh inconclusive, DT40 TDP1 no CPT 16µM
Cc1cc(NC(=O)CCC(=O)N(CC(=O)NC2CCCC2)Cc2ccc(F)cc2)no1	none
O=C(N/N=C/c1ccc[nH]1)c1ccc([N+](=O)[O-])cc1	ELG1 repair inh inconclusive
CCCCCC(=O)NC(=S)NNC(=O)CC	TDP1 cell CPT 16µM, DT40 TDP1 no CPT inconclusive
O=C1OCC(CO)(CO)N=C1NNc1ccccc1[N+](=O)[O-]	HT1080 IDH1KD tx inconclusive, ELG1 repair inh 7.3µM
CCc1nc2ccc(C(=O)NCCCn3ccnc3)cn2c1N(C)Cc1cc2ccccc2s1	TDP1 cell CPT inconclusive, IL1B secr inh inconclusive, HT1080 IDH1KD tx inconclusive, DT40 TDP1 no CPT 16µM, HT1080-NT tox 21µM (no result: ELG1 repair inh)
Cc1cc(O)c(C)c2c1CC[C@H]1[C@H](C)C(=O)O[C@H]21	none (no result: IL1B secr inh, HT1080 IDH1KD tx, ELG1 repair inh, HT1080-NT tox)
COc1ccc(-c2csc(N(CCCN(C)C)C(=O)c3ccc(OC)c(OC)c3)n2)cc1	TDP1 cell CPT inconclusive (no result: ELG1 repair inh)
CCOC(=O)c1nnn(-c2nc(N(C)C)nc(N(C)C)n2)c1C	none
COc1nc(C)cc(C)c1S(=O)(=O)c1ccccc1C	none
Cc1ccc(OCCn2cc(/C=N/NC(=O)c3ccncc3)c3ccccc32)cc1	TDP1 cell CPT inconclusive, IL1B secr inh inconclusive, HT1080 IDH1KD tx inconclusive, ELG1 repair inh inconclusive, DT40 TDP1 no CPT 23µM
